Source: the supplement of paper PMC3545927
The other results are listed elsewhere or left out. No count for the full screen is at hand.

B1: HC2444 (peptide)
chain: CAEIEVPCHRAGNASASA
B2: HC603 (peptide)
chain: CAVFDITKLLAGNASASA
B3: FS-600 (peptide)
chain: CAKAARAKKIAGNASASA
B4: HC1073 (peptide)
chain: CAAATAFVGAAGNASASA
B5: HC1060 (peptide)
chain: CASPLTTSQTAGNASASA
B6: FS-717 (peptide)
chain: CASFARIKKWAGNASASA
B7: FS-413 (peptide)
chain: CAEKARKGKSAGNASASA
B8: FS-176 (peptide)
chain: CALKARRKKSAGNASASA
B9: HC1140 (peptide)
chain: CARLHQWISSAGNASASA
B10: FS-803 (peptide)
chain: CAIKCRTKKSAGNASASA
B11: FS-414 (peptide)
chain: CAEPGREKKSAGNASASA
B12: FS-829 (peptide)
chain: CAMLYRHKKSAGNASASA
B13: FS-1651 (peptide)
chain: CARLYREKKSAGNASASA
B14: FS-157 (peptide)
chain: CAEPKRIKKSAGNASASA
B15: FS-615 (peptide)
chain: CALSNRTMKSAGNASASA
B16: HC2339 (peptide)
chain: CAEPPCHRPSAGNASASA
B17: HC1458 (peptide)
chain: CALYDVVTKLAGNASASA
B18: HC1948 (peptide)
chain: CAWCTTPCSGAGNASASA
B19: HC2352 (peptide)
chain: CAEVECHRPSAGNASASA
B20: HC2427 (peptide)
chain: CAFREVPCHRAGNASASA
B21: HC387 (peptide)
chain: CAPERLASCRAGNASASA
B22: HC2017 (peptide)
chain: CAVSCCSMSYAGNASASA
B23: FS-434 (peptide)
chain: CAGSHRRQRRAGNASASA
B24: NG1 (peptide)
chain: CASSNQLQRRAGNASASA
B25: FS-45 (peptide)
chain: CAKRSRDARRAGNASASA
B26: FS-743 (peptide)
chain: CAAISRRQRRAGNASASA

Target: furin, P09958
Sequence (P09958 whole entry): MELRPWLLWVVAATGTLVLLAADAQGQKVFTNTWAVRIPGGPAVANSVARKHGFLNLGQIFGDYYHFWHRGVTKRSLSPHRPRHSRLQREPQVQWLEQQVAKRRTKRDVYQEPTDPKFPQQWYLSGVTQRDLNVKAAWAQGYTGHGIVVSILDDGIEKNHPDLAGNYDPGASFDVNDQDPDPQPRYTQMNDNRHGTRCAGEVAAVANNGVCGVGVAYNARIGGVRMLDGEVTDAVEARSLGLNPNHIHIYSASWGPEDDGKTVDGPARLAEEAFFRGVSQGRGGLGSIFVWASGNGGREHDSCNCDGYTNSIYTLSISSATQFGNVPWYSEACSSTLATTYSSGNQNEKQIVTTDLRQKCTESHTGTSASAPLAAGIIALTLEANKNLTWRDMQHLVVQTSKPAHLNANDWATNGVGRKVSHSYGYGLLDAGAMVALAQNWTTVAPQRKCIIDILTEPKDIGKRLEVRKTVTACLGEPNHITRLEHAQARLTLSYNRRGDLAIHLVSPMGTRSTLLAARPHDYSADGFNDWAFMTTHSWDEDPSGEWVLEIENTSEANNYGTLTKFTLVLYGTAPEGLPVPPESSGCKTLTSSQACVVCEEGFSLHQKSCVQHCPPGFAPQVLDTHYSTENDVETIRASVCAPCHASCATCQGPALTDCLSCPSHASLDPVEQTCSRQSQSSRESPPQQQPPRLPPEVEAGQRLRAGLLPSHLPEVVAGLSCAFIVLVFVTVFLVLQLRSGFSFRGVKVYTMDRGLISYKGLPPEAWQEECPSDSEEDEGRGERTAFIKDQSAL
Assay: furin cleavage Z-score vs untreated control; higher = more cleavage, active = 3.5 or more, inactive = 1 or less, 8 variable residues between constant flanks
In short: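 The cleavage Z-score is the log read count relative to furin-free reactions, lowess-adjusted and scaled by median absolute deviation. Counts came from sequencing DNA released from bead-bound 8-mer peptide–cDNA fusions after digestion with purified furin for 7.5, 15 or 30 min.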
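Note: purified furin at 1:10 enzyme:substrate in 50 mM HEPES pH 7.5.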

Row | Sequence | furin cleavage Z-score (7.5 min) | furin cleavage Z-score (15 min) | furin cleavage Z-score (30 min)
1 | B1 | 1.1 | 1.09 | 0.798 (inactive)
2 | B2 | 0.928 (inactive) | -0.333 (inactive) | 0.0832 (inactive)
3 | B3 | -0.438 (inactive) | -0.00567 (inactive) | -0.411 (inactive)
4 | B4 | -1.28 (inactive) | -0.663 (inactive) | -0.282 (inactive)
5 | B5 | 0.0213 (inactive) | -0.739 (inactive) | 0.362 (inactive)
6 | B6 | -0.31 (inactive) | -0.161 (inactive) | 1.88
7 | B7 | -1.2 (inactive) | -1.61 (inactive) | -0.85 (inactive)
8 | B8 | 7.34 (active) | 8.84 (active) | 7.56 (active)
9 | B9 | 0.126 (inactive) | -1.75 (inactive) | -1.83 (inactive)
10 | B10 | 1.77 | 4.04 (active) | 3.26
11 | B11 | -0.759 (inactive) | 0.432 (inactive) | -0.848 (inactive)
12 | B12 | 0.949 (inactive) | 1.65 | 1.42
13 | B13 | 0.828 (inactive) | 2.77 | 3.88 (active)
14 | B14 | 3.63 (active) | 4.2 (active) | 3.26
15 | B15 | 1.04 | -0.454 (inactive) | 0.561 (inactive)
16 | B16 | 0.111 (inactive) | -0.455 (inactive) | -0.0572 (inactive)
17 | B17 | 0.188 (inactive) | 0.0294 (inactive) | -0.805 (inactive)
18 | B18 | 1.23 | 0.244 (inactive) | 1.72
19 | B19 | 1.1 | 0.203 (inactive) | 0.236 (inactive)
20 | B20 | 0.22 (inactive) | 0.297 (inactive) | 0.623 (inactive)
21 | B21 | -0.263 (inactive) | 0.599 (inactive) | 1.53
22 | B22 | 0.592 (inactive) | -0.576 (inactive) | 1.57
23 | B23 | 9.09 (active) | 10.6 (active) | 8.98 (active)
24 | B24 | 0.397 (inactive) | 2.01 | -0.568 (inactive)
25 | B25 | 1.61 | -0.052 (inactive) | 2.16
26 | B26 | 6.03 (active) | 8.53 (active) | 7.79 (active)
